Where a name gives a salt, the structure may show the parent alone. The whole screen tested about 1,200 compounds, of which about 50 (4%) showed activity. Only a selection was taken, and actives are over-represented in it overall. Values without a mark were called inactive. No stated cut-off is given here; in the data, all actives reach 1.3 or more but so do some inactives.
These molecules were tested on Lgr5 (MarsCy1-Lgr5-EGFP, U2OS) (assay: cell-surface Lgr5 expression (SCi1 fluorescence, background-subtracted) relative to WT DMSO (fold of DMSO control); higher = more Lgr5 at the plasma membrane, active = hit call of the paper). Conditions: U2OS MarsCy1-Lgr5-EGFP stable; treatment time: overnight; 16 µM; library: Johns Hopkins Clinical Compound Library.

SMILES | cell-surface Lgr5 expression
[Ca+2].[OH-].[OH-] [Calcium hydroxide] | 1.1
O.O=C([O-])CN(CCN(CC(=O)[O-])CC(=O)[O-])CC(=O)[O-].[Ca+2].[Na+].[Na+] [Edetate calcium disodium (Calcium disodium versenate)] | 0.981
O.O=C([O-])CN(CCN(CC(=O)[O-])CC(=O)[O-])CC(=O)[O-].[Ca+2].[Na+].[Na+] | 1
Cc1cc2nc3ccc(N(C)C)cc3[s+]c2cc1N [Tolonium chloride (Toluidine blue O)] | 1.15
c1ccc(-c2ccc(C(c3ccccc3)n3ccnc3)cc2)cc1 (stereo not drawn) [Bifonazole] | 1.04
[Fe+3].[Fe+3].[O-2].[O-2].[O-2].[O-2].[Zn+2] [Calamine] | 0.886
Cc1ncc(CSSCc2cnc(C)c(O)c2CO)c(CO)c1O [Pyrithioxin] | 1.16
CN(C)CCOC(C)(c1ccccc1)c1ccc(Cl)cc1 (stereo not drawn) [Chlorphenoxamine hydrochloride] | 1.15
O=C([O-])C(O)C(O)C(=O)[O-].[K+].[Na+] (stereo not drawn) [Potassium sodium tartrate tetrahydrate] | 1.1
O=CC(O)C(O)C(O)C(O)CO (stereo not drawn) [Glucose (D)] | 1.02
O=C[C@H](O)[C@@H](O)[C@H](O)[C@H](O)C(=O)[O-].[Na+] [Sodium glucuronate (D-Glucuronic acid)] | 1.32 (active)
Cc1ccc2c(Br)cc(Br)c(O)c2n1 [Broquinaldol (5,7-dibromo-8-hydroxy-quinaldine)] | 1.1
Cc1ccc(/C(=C\CN2CCCC2)c2cccc(/C=C/C(=O)O)n2)cc1 [Acrivastine] | 1.15
N[C@@H](C(=O)N[C@@H]1C(=O)N2C(C(=O)O)=C(Cl)CC[C@H]12)c1ccccc1 [Loracarbef] | 0.67
CCCCN(CCCC)CCCOC(=O)c1ccc(N)cc1 [Butacaine] | 1.62 (active)
CCCCOC(=O)c1ccc(N)cc1 [Butamben (n-butyl p aminobenzoate)] | 1
CCN(CC)CCOC(=O)c1ccc(N)cc1 [Procaine hydrochloride] | 0.937

SMILES | cell-surface Lgr5 expression
Cc1ncc(COP(=O)(O)O)c(C=O)c1O [Pyridoxal-5-phosphate] | 0.951
CCCCn1c(=O)c2c(ncn2CC(C)=O)n(CCCC)c1=O [Denbufylline] | 1.44
C[C@@H](O[C@H]1OCCN(Cc2n[nH]c(=O)[nH]2)[C@H]1c1ccc(F)cc1)c1cc(C(F)(F)F)cc(C(F)(F)F)c1 [Aprepitant] | 1.01
Cn1c(NCCN(CCO)CCCc2ccc([N+](=O)[O-])cc2)cc(=O)n(C)c1=O [Nifekalant] | 0.923
[Cl-].[Cl-].[Cl-].[In+3] [Indium(III) chloride] | 0.736
CCN(CC)CC(=O)Nc1c(C)cccc1C [Lidocaine] | 1.19
Cc1cccc(C)c1NC(=O)C(C)N (stereo not drawn) [Tocainide hydrochloride] | 1.07
CC[N+](CC)(CC)CC(=O)Nc1c(C)cccc1C [Lidocaine N-ethyl bromide] | 1.39 (active)
O[C@@H]1[C@H](O)[C@@H](O)C=C[C@H]1O [Conduritol] | 1.03
Nc1c2ccccc2nc2ccccc12 [Aminacrine (9-Aminoacridine)] | 0.26
O=C(O)c1cc(-c2ccccc2)nc2ccccc12 [Cinchophen (2-phenyl 4-quinoline carboxylic acid)] | 1.45 (active)
O=C(O)c1ccccc1I [2-Iodobenzoic acid] | 1.04
O=C(O)c1cc(O)c(O)c(O)c1 [Gallic acid] | 0.979
O=C(Nc1ccccc1)c1cc(Cl)ccc1O [5-Chlorosalicylanilide] | 1.12
COC1=C(OC)C(=O)C(CCCCCCCCCCO)=C(C)C1=O [Idebenone] | 1.04
CC1(C)S[C@@H]2[C@H](NC(=O)COc3ccccc3)C(=O)N2[C@H]1C(=O)O.CN(C)[C@@H]1C(O)=C(C(=O)NCN2CCN(CCO)CC2)C(=O)[C@@]2(O)C(O)=C3C(=O)c4c(O)cccc4[C@@](C)(O)[C@H]3C[C@@H]12 [Penimepicycline] | 0.846
